Results as given in the supplement of paper PMC4022240.
± gives the standard deviation.

Experiments:
Assay in all cases: peptide microarray binding signal (635 nm), min-max normalized on array (fraction of array maximum); higher = stronger binding
[1] = biological target: T1, HaloTag-ATRX ADD domain (163-292)
T1 chain: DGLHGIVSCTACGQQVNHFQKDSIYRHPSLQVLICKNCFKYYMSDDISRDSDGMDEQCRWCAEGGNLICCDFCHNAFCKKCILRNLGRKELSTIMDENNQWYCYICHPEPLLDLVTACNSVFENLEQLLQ
Description: (§1)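 Histone 13-mer peptides were synthesized as cellulose conjugates with a C-terminal 20-atom PEG linker and printed in triplicate on nitrocellulose. The sequence given is the unmodified backbone; PTMs (Kme1/2/3, Kac, Sph/Tph, Rme/Rme2a/Rme2s, Rcit) are listed in the label and the 'peptide modifications' condition. Slides were probed at 4 °C for 1 h with biotin-labelled (HQ)5-HaloTag reader fusions (ATRX-ADD, ING2-PHD) then streptavidin-Alexa647, or with rabbit histone antibodies then anti-rabbit Alexa647. The mean 635 nm signal of the triplicate spots was scaled 0-1 between the lowest and highest values on each array.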

[2] = biological target: HaloTag-ING2 PHD (mouse Ing2 200-280)
Description: as §1

[3] = biological target: anti-H3K4me3 antibody ab8580
Description: as §1

[4] = biological target: anti-H3K9me3 antibody ab8898
Description: as §1

[5] = peptide region: H2A 11-23, peptide modifications: H2AK13ac, binder concentration: 1:2,000 dilution
[6] = peptide region: H2A 11-23, peptide modifications: H2AK13ac, binder concentration: 1:10,000 dilution
[7] = peptide region: H2A 11-23, peptide modifications: H2AK13ac H2AK15ac H2AT16ph, binder concentration: 1:2,000 dilution
[8] = peptide region: H2A 11-23, peptide modifications: H2AK13ac H2AK15ac H2AT16ph, binder concentration: 1:10,000 dilution
[9] = peptide region: H2B 7-19, peptide modifications: H2BK11ac H2BK12ac H2BK15ac, binder concentration: 1:2,000 dilution
[10] = peptide region: H2B 7-19, peptide modifications: H2BK11ac H2BK12ac H2BK15ac, binder concentration: 1:10,000 dilution
[11] = peptide region: H2B 1-13, peptide modifications: H2BK11ac, binder concentration: 1:2,000 dilution
[12] = peptide region: H2B 1-13, peptide modifications: H2BK11ac, binder concentration: 1:10,000 dilution
[13] = peptide region: H2A 11-23, peptide modifications: H2AK13ac H2AK15ac, binder concentration: 1:2,000 dilution
[14] = peptide region: H2A 11-23, peptide modifications: H2AK13ac H2AK15ac, binder concentration: 1:10,000 dilution

B1: H2A 11-23 R A Kac A K T R S S R A G L (peptide)
chain: RAKAKTRSSRAGL
- peptide microarray binding signal ([1]; peptide region: H2A 11-23, peptide modifications: H2AK13ac, binder concentration: 50 nM): 0.00351 ± 0.00033
- peptide microarray binding signal ([1]; peptide region: H2A 11-23, peptide modifications: H2AK13ac, binder concentration: 500 nM): 0.00457
- peptide microarray binding signal ([2]; peptide region: H2A 11-23, peptide modifications: H2AK13ac, binder concentration: 10 nM): 0.003641 ± 3.4e-05
- peptide microarray binding signal ([2]; peptide region: H2A 11-23, peptide modifications: H2AK13ac, binder concentration: 100 nM): 0.0034 ± 0.00042
- peptide microarray binding signal [3, 5]: 0.00051 ± 3.1e-05
- peptide microarray binding signal [3, 6]: 0.00103 ± 2.8e-05
- peptide microarray binding signal [4, 5]: 0.000378 ± 1.6e-05
- peptide microarray binding signal [4, 6]: 0.00075 ± 2.9e-05

B2: H2A 11-23 R A Kac A Kac Tph R S S R A G L (peptide)
chain: RAKAKTRSSRAGL
- peptide microarray binding signal ([1]; peptide region: H2A 11-23, peptide modifications: H2AK13ac H2AK15ac H2AT16ph, binder concentration: 50 nM): 0.0063 ± 0.00011
- peptide microarray binding signal ([1]; peptide region: H2A 11-23, peptide modifications: H2AK13ac H2AK15ac H2AT16ph, binder concentration: 500 nM): 0.0115 ± 0.00047
- peptide microarray binding signal ([2]; peptide region: H2A 11-23, peptide modifications: H2AK13ac H2AK15ac H2AT16ph, binder concentration: 10 nM): 0.01009 ± 7e-05
- peptide microarray binding signal ([2]; peptide region: H2A 11-23, peptide modifications: H2AK13ac H2AK15ac H2AT16ph, binder concentration: 100 nM): 0.0109 ± 0.00022
- peptide microarray binding signal [3, 7]: 0.001265 ± 1e-05
- peptide microarray binding signal [3, 8]: 0.00297 ± 7.6e-05
- peptide microarray binding signal [4, 7]: 0.00107 ± 7.3e-05
- peptide microarray binding signal [4, 8]: 0.00179 ± 3.4e-05

B3: H2B 7-19 A P A P Kac Kac G S Kac K A V T (peptide)
chain: APAPKKGSKKAVT
- peptide microarray binding signal ([1]; peptide region: H2B 7-19, peptide modifications: H2BK11ac H2BK12ac H2BK15ac, binder concentration: 50 nM): 0.00809 ± 0.00032
- peptide microarray binding signal ([1]; peptide region: H2B 7-19, peptide modifications: H2BK11ac H2BK12ac H2BK15ac, binder concentration: 500 nM): 0.0163 ± 0.00026
- peptide microarray binding signal ([2]; peptide region: H2B 7-19, peptide modifications: H2BK11ac H2BK12ac H2BK15ac, binder concentration: 10 nM): 0.0198 ± 0.0062
- peptide microarray binding signal ([2]; peptide region: H2B 7-19, peptide modifications: H2BK11ac H2BK12ac H2BK15ac, binder concentration: 100 nM): 0.0125 ± 0.0012
- peptide microarray binding signal [3, 9]: 0.0168 ± 0.0011
- peptide microarray binding signal [3, 10]: 0.00325 ± 0.00019
- peptide microarray binding signal [4, 9]: 0.00323 ± 0.00057
- peptide microarray binding signal [4, 10]: 0.00248 ± 0.00015

B4: H2B 1-13 P E P A K S A P A P Kac K G (peptide)
chain: PEPAKSAPAPKKG
- peptide microarray binding signal ([1]; peptide region: H2B 1-13, peptide modifications: H2BK11ac, binder concentration: 50 nM): 0.00254 ± 0.00043
- peptide microarray binding signal ([1]; peptide region: H2B 1-13, peptide modifications: H2BK11ac, binder concentration: 500 nM): 0.001762 ± 1.6e-05
- peptide microarray binding signal ([2]; peptide region: H2B 1-13, peptide modifications: H2BK11ac, binder concentration: 10 nM): 0.0156 ± 0.012
- peptide microarray binding signal ([2]; peptide region: H2B 1-13, peptide modifications: H2BK11ac, binder concentration: 100 nM): 0.00113
- peptide microarray binding signal [3, 11]: 0.000774 ± 9.3e-05
- peptide microarray binding signal [3, 12]: 0.000342 ± 3.8e-06
- peptide microarray binding signal [4, 11]: 0.000302 ± 1.1e-05
- peptide microarray binding signal [4, 12]: 0.000404 ± 4.4e-06

B5: H2A 11-23 R A Kac A Kac T R S S R A G L (peptide)
chain: RAKAKTRSSRAGL
- peptide microarray binding signal ([1]; peptide region: H2A 11-23, peptide modifications: H2AK13ac H2AK15ac, binder concentration: 50 nM): 0.00307 ± 8.1e-05
- peptide microarray binding signal ([1]; peptide region: H2A 11-23, peptide modifications: H2AK13ac H2AK15ac, binder concentration: 500 nM): 0.00481 ± 0.00022
- peptide microarray binding signal ([2]; peptide region: H2A 11-23, peptide modifications: H2AK13ac H2AK15ac, binder concentration: 10 nM): 0.0034 ± 8e-05
- peptide microarray binding signal ([2]; peptide region: H2A 11-23, peptide modifications: H2AK13ac H2AK15ac, binder concentration: 100 nM): 0.00227 ± 5.8e-05
- peptide microarray binding signal [3, 13]: 0.000359 ± 1.5e-05
- peptide microarray binding signal [3, 14]: 0.000628 ± 6.7e-06
- peptide microarray binding signal [4, 13]: 0.000529 ± 5.7e-05
- peptide microarray binding signal [4, 14]: 0.000577 ± 1.6e-05
